Source: PubChem BioAssay AID2662 (National Center for Advancing Translational Sciences (NCATS), 2010)
The whole screen tested about 290,000 compounds, of which about 110 (0.038%) were called active. About 3% were inconclusive and are not listed. The entries come from a sample that favours actives as a whole. Unmarked numbers belong to inactive results. Calls come from the whole dose curve; as a rule, active = well fitted inhibition curve with a large enough effect in the polarisation, with a control signal flat (not every such curve was filed as active); inconclusive = small, poorly fitted or top-dose-only effect, or effect the other way, or a change in a side signal; inactive = no such curve, though single readings can be large or run the other way; the % refers to the polarisation.

molecular target: Histone-lysine N-methyltransferase 2A (Homo sapiens) (UniProt Q03164); test: qHTS Fluorescence Polarization Assay for Inhibitors of MLL CXXC domain - DNA interaction; conditions: MLL-CXXC / FITC-HOXA9 DNA fluorescence polarization; series mostly up to 115 µM; activity change, negative = inhibition: at the top concentration
Description: NIH Chemical Genomics Center [NCGC] NIH Molecular Libraries Probe Production centers Network [MLPCN] MLPCN Grant: DA027717-01A1 Assay Submitter (PI): John Bushweller NCGC Assay Overview: The MLL (Mixed Lineage Luekemia) gene is involved in chromosomal translocation that results in either acute lymphoid leukemia (ALL) or acute myeloid leukemia (AML). Chromasomal translocation of MLL gene is responsible for the fusion of N-terminal MLL to more than 60 different partner genes in frame. Many of the MLL partner genes contain transcription activation domains or function as transcriptional activators. Despite the heterogeneity of fusion partners, the N-terminus of MLL fusion proteins always consists of the N-terminal menin binding motif and the CXXC domain. The MLL-CXXC domain specifically recognizes unmethylated CpG sequences of the HOX-A gene. Disruption of the MLL-CXXC and HOX-A gene interaction leads to down regulation of HOX-A gene expression and may potentially reverse leukemogenesis. We have miniaturized and optimized an in-vitro assay to screen for inhibitors of the MLL-CXXC domain and HOX-A DNA interaction, which could have utility in MLL fusion leukemias.
The affinity purified MLL-CXXC domain, unlabeled HOX-A9 DNA strand, fluorescein (FLSN) labeled HOX-A9 DNA strand were kindly supplied by the laboratory of Dr. John Bushweller, University of Virginia. All reagents were stored in single use aliquots at -80C. Assay Reagents: Assay buffer: 50 mM TRIS-HCl pH 7.5, 50 mM NaCl, 1 mM DTT. Add 0.05% BSA prior to reaction setup. Assay Procedure: 1.Dispense 1 ul of a 7 uM MLL-CXXC solution prepared in assay buffer into column 1-48. 2.Transfer 23 nl of compounds and unlabeled HOX-A9 per well. 3.Incubate for 5 minutes at ambient. 4.Dispense 1ul of a 50 nM FLSN-HOX-A9 solution prepared in assay buffer into columns 1-48 5.Centrifuge for 30 seconds at 1000 RPM. 6.Incubate for 30 minutes at ambient. 7.Read using the Envision reader fluorescent polarization protocol.
Potency is the fitted concentration of half-maximal effect.

Sequence of Histone-lysine N-methyltransferase 2A (Homo sapiens) (Q03164 whole entry, looked up, the tested form may be a part): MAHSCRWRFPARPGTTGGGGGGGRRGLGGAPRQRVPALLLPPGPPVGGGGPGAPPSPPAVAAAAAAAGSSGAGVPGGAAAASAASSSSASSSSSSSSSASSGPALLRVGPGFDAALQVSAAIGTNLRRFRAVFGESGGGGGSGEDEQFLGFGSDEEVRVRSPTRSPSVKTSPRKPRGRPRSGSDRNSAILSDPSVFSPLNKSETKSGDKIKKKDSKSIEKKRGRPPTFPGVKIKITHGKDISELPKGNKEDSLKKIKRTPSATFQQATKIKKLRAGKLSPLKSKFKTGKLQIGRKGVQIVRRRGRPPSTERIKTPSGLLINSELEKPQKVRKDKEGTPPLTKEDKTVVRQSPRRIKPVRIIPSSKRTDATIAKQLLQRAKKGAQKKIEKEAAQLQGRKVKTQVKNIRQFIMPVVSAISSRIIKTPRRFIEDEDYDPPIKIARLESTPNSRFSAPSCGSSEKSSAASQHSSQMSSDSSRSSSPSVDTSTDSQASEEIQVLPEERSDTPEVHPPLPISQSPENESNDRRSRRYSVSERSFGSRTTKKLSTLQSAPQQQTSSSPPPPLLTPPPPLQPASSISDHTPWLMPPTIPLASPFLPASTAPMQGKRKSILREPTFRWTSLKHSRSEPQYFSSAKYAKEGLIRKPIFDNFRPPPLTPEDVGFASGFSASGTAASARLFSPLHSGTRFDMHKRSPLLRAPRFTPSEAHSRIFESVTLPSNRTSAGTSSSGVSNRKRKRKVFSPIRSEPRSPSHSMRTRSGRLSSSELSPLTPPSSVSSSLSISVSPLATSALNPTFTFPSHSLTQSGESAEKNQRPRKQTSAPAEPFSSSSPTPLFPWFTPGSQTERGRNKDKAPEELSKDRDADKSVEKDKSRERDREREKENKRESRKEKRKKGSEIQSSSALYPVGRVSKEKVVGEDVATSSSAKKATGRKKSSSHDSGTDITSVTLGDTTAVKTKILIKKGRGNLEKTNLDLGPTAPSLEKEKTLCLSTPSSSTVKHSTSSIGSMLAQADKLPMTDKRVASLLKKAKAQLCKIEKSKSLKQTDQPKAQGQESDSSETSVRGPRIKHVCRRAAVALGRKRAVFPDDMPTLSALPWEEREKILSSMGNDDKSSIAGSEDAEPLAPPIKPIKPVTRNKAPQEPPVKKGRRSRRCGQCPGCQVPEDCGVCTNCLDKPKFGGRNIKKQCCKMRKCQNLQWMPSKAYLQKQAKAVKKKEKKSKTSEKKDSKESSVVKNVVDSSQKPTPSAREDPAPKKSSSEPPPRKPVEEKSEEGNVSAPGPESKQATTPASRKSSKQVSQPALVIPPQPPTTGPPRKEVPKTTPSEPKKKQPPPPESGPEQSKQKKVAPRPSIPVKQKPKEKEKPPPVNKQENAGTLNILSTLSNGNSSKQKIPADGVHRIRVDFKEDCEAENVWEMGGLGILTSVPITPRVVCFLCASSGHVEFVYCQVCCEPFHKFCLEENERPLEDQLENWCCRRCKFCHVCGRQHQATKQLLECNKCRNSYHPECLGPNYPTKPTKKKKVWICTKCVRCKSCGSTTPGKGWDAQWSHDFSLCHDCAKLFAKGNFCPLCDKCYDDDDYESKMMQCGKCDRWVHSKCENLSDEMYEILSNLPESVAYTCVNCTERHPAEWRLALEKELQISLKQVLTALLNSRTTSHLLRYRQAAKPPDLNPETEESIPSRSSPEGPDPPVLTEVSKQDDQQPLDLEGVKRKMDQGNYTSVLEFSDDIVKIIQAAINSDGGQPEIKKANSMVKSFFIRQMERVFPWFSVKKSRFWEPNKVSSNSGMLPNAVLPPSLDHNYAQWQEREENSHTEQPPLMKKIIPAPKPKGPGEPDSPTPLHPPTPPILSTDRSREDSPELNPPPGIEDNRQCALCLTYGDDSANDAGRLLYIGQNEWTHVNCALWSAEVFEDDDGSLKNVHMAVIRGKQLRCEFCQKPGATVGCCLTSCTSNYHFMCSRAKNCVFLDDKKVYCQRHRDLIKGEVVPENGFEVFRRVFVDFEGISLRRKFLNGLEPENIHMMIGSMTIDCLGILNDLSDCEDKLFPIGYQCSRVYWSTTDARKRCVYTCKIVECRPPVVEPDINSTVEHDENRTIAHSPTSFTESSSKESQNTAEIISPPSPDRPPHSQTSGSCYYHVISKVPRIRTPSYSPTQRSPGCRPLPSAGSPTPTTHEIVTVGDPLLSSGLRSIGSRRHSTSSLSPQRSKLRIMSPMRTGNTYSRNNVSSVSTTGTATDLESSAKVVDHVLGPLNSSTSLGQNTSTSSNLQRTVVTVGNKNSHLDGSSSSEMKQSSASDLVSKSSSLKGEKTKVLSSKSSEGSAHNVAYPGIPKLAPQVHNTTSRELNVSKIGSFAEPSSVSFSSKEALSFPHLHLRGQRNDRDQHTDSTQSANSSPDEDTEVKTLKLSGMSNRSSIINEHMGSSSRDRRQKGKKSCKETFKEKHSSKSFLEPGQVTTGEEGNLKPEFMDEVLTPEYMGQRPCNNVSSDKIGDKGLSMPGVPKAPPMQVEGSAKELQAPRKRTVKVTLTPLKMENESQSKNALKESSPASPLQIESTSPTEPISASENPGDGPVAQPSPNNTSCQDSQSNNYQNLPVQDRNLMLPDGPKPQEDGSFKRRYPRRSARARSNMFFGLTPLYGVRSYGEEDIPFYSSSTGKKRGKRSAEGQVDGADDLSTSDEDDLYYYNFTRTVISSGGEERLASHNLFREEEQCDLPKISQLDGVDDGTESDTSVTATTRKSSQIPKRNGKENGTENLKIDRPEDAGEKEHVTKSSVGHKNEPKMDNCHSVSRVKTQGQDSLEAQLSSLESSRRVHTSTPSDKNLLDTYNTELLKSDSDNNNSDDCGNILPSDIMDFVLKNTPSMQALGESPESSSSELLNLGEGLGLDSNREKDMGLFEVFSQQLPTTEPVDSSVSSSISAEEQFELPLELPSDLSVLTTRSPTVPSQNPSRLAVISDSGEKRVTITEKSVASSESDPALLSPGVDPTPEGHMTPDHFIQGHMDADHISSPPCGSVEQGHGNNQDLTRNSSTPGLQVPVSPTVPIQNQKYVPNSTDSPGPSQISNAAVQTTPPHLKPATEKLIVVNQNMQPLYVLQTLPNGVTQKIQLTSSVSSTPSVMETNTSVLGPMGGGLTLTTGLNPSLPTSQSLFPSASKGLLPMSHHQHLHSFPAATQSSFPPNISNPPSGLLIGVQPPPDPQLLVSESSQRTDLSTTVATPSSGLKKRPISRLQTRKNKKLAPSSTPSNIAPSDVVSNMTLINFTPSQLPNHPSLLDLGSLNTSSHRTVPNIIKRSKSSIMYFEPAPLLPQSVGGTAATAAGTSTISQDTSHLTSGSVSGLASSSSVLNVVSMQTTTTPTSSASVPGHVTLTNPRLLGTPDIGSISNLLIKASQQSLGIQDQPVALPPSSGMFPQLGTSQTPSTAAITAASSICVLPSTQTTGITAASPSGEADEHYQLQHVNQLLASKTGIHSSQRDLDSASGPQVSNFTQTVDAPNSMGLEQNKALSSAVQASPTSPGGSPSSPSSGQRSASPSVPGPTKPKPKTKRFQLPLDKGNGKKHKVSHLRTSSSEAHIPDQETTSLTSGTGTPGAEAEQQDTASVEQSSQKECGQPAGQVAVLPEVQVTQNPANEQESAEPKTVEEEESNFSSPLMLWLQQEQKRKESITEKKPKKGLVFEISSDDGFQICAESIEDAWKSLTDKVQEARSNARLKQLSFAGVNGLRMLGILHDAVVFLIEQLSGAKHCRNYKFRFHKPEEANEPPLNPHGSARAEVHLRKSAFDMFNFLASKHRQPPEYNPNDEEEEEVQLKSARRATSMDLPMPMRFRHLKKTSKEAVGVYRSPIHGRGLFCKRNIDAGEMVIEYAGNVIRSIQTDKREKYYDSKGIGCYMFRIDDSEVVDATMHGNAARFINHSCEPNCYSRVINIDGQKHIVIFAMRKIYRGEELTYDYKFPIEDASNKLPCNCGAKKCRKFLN

Row | SMILES | Potency | activity change, negative = inhibition [%]
1 | CCOC(=O)C(NS(=O)(=O)c1ccc(C)cc1)(C(F)(F)F)P(=O)(OCC(C)C)OCC(C)C (stereo not given) |  | 35.1
2 | CC(C)COC(=O)n1c(=O)oc2ccc(S(=O)(=O)N3CCCCC3)cc21 |  | 56.4
3 | O=C(OCC1O[C@@H](OC(=O)c2cc(O)c(O)c(O)c2)[C@@H](OC(=O)c2cc(O)c(O)c(O)c2)[C@@H](OC(=O)c2cc(O)c(O)c(O)c2)[C@@H]1OC(=O)c1cc(O)c(O)c(O)c1)c1cc(O)c(O)c(O)c1 (stereo not given in full) | 31.6 µM (active) | 
4 | CN1CCCC(=C(c2cccs2)c2cccs2)C1 |  | 0.874
5 | COC([CH2][Hg])CNC(=O)c1ccccc1OCC(=O)O (stereo not given) |  | 0.129
